According to PMC5540273 (PLoS ONE, 2017):

Each compound was assayed on DYRK1A. Conditions: concentration: 1 μM, replicates: in singlicate; n = 1.
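Also: KINOMEscan kinase panel screen.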

SMILES	%Inh [%]
Cc1cccc(-c2nc(Nc3cccc(C(N)=O)c3)c3ccccc3n2)n1 [GW876019]	6
CC(C)(C)c1ccc(C(=O)Nc2cn3cc(-c4cccnc4)ccc3n2)cc1	42
Clc1cc(Cl)cc(Nc2ccnc(Nc3cc(Cl)cc(Cl)c3)n2)c1 [GSK175726]	0
COc1ccc(CNC(=O)NC2CCN(c3ccnc(Nc4cc(OC)c(OC)c(OC)c4)n3)C2)cc1 (stereo not drawn) [GSK1379748]	6
Fc1cccc(COc2nnc(-c3ccc4c(c3)CCO4)o2)c1	44
CN1C(=O)C(Nc2ccc(Cl)c(C(=O)O)c2)=C(c2ccc(Cl)cc2)C1=O [SB-404290]	2
Cn1cncc1-c1ccc2ncnc(Nc3ccc(OCc4ccccc4)cc3)c2c1 [GW320571]	12
Nc1ncnc2[nH]c(-c3ccccc3)nc12 [AH5015]	46
Cc1nnc(-c2ccc3occ(-c4ccc(S(C)=O)cc4)c3c2)[nH]1 (stereo not drawn)	19
Fc1cc(Cl)ccc1Nc1ccnc2cc(I)ccc12 [GW551191]	33
CC(C)(C)c1ccc(C(=O)Nc2cn3cc(Cl)ccc3n2)cc1	47
C[C@@H]1CCCCN1c1cc(-c2ccc3c(N)n[nH]c3c2)nc(N)n1 [GSK2258759]	0
Cc1cccc(-c2nc(Nc3ccc4[nH]ncc4c3)c3ccccc3n2)n1 [GW857175]	24
Cc1cccc(-c2cc(Nc3ccncc3)c3ccccc3n2)n1 [GSK223675]	8
COc1cc2nccc(Nc3ccc(NC(=O)c4ccc(C)cc4)c(O)c3)c2cc1OC.Cl [GW440132]	11
COc1cc(Nc2nccc(N3CCC(NC(=O)Nc4cc(C)ccc4C)C3)n2)cc(OC)c1OC (stereo not drawn) [GSK1379762]	25
COC(=O)c1c(-c2ccccc2)c2cc(OC)ccc2c(=O)n1Cc1ccccc1	0

SMILES	%Inh [%]
Cc1c(Cn2ccn3c(=O)cc(N4CCOCC4)nc23)cccc1C(F)(F)F [GSK2289044]	10
Cl.Oc1ccc(-c2nc(-c3ccccc3)[nH]c2-c2ccncc2)cc1 [SB-428218]	17
CC1=C(C(=O)Nc2cc3cn[nH]c3cc2F)C(c2ccc(C(F)(F)F)cc2)CC(=O)N1 (stereo not drawn) [GSK429286]	21
CCCc1ccc(S(=O)(=O)NC2CCN(c3ccnc(Nc4ccc(F)cc4)n3)C2)cc1 (stereo not drawn) [GSK1379715]	23
Cc1ccc(NC(=O)Nc2cccc(Cl)c2)cc1-c1ccc(C(=O)Nc2ccncc2)cc1 [GSK1398468]	1
O=S(=O)(c1ccc(-c2ccnc3[nH]ccc23)cc1)N1CCCC1 [GSK846226]	21
Cn1ccc2ncnc(Oc3ccc(NC(=O)Nc4ccccc4)cc3)c21	6
CCn1c(-c2ccccn2)nc2cnccc21 [SB-736398]	19
CC(=O)Nc1nc2cnc(Nc3cc(NC(=O)c4cccc(CCC#N)c4)ccc3C)nc2s1	0
Cc1cccc(-c2nc(C)cc(Nc3ccncc3)n2)n1 [GSK257997]	6
CS(=O)(=O)c1ccc(-c2c(-c3ncn[nH]3)sc(N3CCOCC3)c2C#N)cc1	1
O=C(O)COc1ncnc2cc(-c3ccc4[nH]ncc4c3)sc12	67
Cc1c(O)cccc1Nc1ccnc2ccc(C(F)(F)F)cc12.Cl [GW466413]	29
O=C(Nc1ccc2c(c1)OCO2)NC1CCN(c2ccnc(Nc3ccc(F)cc3)n2)C1 (stereo not drawn) [GSK1379724]	27
Cl.c1ccc(-c2n[nH]cc2-c2ccnc(-c3ccc(CN4CCOCC4)cc3)c2)nc1 [GW776245]	0
Cc1ccc(NC(=O)Nc2cc(C(C)(C)C)nn2-c2ccccc2)cc1 [GSK1014915]	33
